The values that follow come from PubChem BioAssay (Tox21).

Each structure is given as a SMILES string. Unmarked numbers belong to inactive results. Results filed as inconclusive are left out. The source made the active and inactive calls. Unless noted, calls follow the shape of the dose curve; as a rule, active = well fitted curve in the direction sought with a large enough effect in the repeat runs; inconclusive = weak or mixed curves; inactive = no such curve, though single readings can be large; an effect the other way counts as inactive or inconclusive.

Test [1] can be described thus: qHTS RealTime-Glo MT Cell Viability Assay in HEK293 cells - 8 hour (AID 1224887). Also: nearly all actives have a fitted effect of over 50% in size. Also: potency is read from the fitted curve at half-maximal effect. In a few lines: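 600 cells/well were plated with the nonlytic NanoLuc/prosubstrate reagent, pre-incubated 5 h, then given 23 nL of compound in DMSO. Incubation at 37 C for 40 h, with luminescence from viable-cell-reduced substrate read repeatedly from 0 h.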
Background: Quantitative high-throughput screening tests each substance at several concentrations.

Test [2] is described as follows: qHTS RealTime-Glo MT Cell Viability Assay in HepG2 cells - 0 hour (AID 1224889). Also: nearly all actives have a fitted effect of over 50% in size. In outline:
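Luminescence read-out: viable HepG2 cells reduce a prosubstrate to a NanoLuc substrate, giving a signal proportional to live cell number. Reads taken at 0, 8, 16, 24, 32 and 40 h of compound exposure at 37 C.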

A short description of test [3]: A CellTox Green Cytotoxicity Assay to monitor cytotoxicity in HepG2 cells - 8 hour (AID 1224890). Also: nearly all actives have a fitted effect of over 45% in size. Also: potency is read from the fitted curve at half-maximal effect. In outline:
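HepG2 cells, 600/well, preincubated 5 h with CellTox Green dye, then exposed to Tox21 compounds in DMSO at 37 C for up to 40 h. Dead-cell DNA fluorescence read at the indicated time point.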

A short description of test [4]: qHTS assay to identify small molecule antagonists of the estrogen receptor alpha (ER-alpha) signaling pathway using the BG1 cell line in the presence of 0.1 nM 17-beta-estradiol - cell viability counter screen (AID 1259241). Also: nearly all actives have a fitted effect of over 40% in size. Also: potency is read from the fitted curve at half-maximal effect. In a few lines: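 CellTiter-Fluor read (30 min, 37C) on ER-alpha/ERE-luc VM7Luc4E2 cells; 22 hr compound treatment; agonist 0.1 nM E2 final; same-well multiplex.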

Test [5] in a line: qHTS assay to identify small molecule antagonists of the androgen receptor (AR) signaling pathway using the MDA cell line in the presence of 0.5 nM R1881 - cell viability counter screen (AID 1259242). Also: nearly all actives have a fitted effect of over 45% in size. In outline: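 MDA-kb2 cells (MMTV-luciferase, AR/GR responsive) were treated with compounds plus 0.5 nM R1881 (final) for 16 hr at 37C, 0% CO2. Viability was then read in the same wells as live-cell protease fluorescence (CellTiter-Fluor, 30 min).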

The target in test [6] is Estrogen receptor (Homo sapiens) (UniProt P03372). The experiment in a line: qHTS assay to identify small molecule antagonists of the estrogen receptor alpha (ER-alpha) signaling pathway using the BG1 cell line in the presence of 0.1 nM 17-beta-estradiol (AID 1259244). Also: nearly all actives have a fitted effect of over 50% in size. Also: potency is read from the fitted curve at half-maximal effect. In outline: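 VM7Luc4E2 cells (endogenous full-length ER-alpha, 4×ERE-luciferase), kept 5 days in phenol red-free, charcoal-stripped FBS medium; 4,000 cells/well. Compounds added with 0.1 nM (final) 17beta-estradiol, 22 hr at 37C; luminescence read with ONE-Glo after 30 min.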

Test [7] can be described thus: qHTS assay to identify small molecule HDAC inhibitors (AID 1259364). Also: top concentration of the series differs between compounds; nearly all actives have a fitted effect of over 45% in size. In outline:
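Wild-type HCT-116 cells, plated overnight at 37 C, exposed to compounds 2 hr at 37 C; luminogenic HDAC-Glo substrate then added 30 min at room temperature. Luminescence reports relative endogenous class I/II HDAC activity.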

The nature of test [8]: qHTS assay to identify small molecule HDAC inhibitors - cell viability counter screen (AID 1259365). Also: series mostly up to about 92 µM; nearly all actives have a fitted effect of over 50% in size. In outline:
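To flag cytotoxic hits, 1,500 wild-type HCT-116 cells per well, plated the day before, receive test compounds for 2hr at 37 C before CellTiter-Glo reagent and a luminescence read.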

Test [9] can be described thus: qHTS assay to identify small molecule antagonists of the sonic hedgehog signaling (Shh) pathway - cell viability counter screen (AID 1259367). Also: nearly all actives have a fitted effect of over 55% in size. Also: potency is read from the fitted curve at half-maximal effect. In outline:
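Cells: 3T3 Gli1-Luc, 2,000/well, 4 hr pre-incubation. Compounds in DMSO, then conditioned medium. Incubation 24 hr, 37C, 5% CO2. CellTiter-Fluor at 23 hr, 1 hr, fluorescence.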

Test [10] is described as follows: qHTS assay to identify small molecule agonists of the sonic hedgehog signaling (Shh) pathway (AID 1259368; calls by dose curve;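 also: NIH/3T3-derived 3T3Gli1-Luc cells carrying a stable Gli1-driven firefly luciferase reporter; series mostly up to about 92 µM; nearly all actives have a fitted effect of over 15% in size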). In a few lines: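 NIH/3T3-derived 3T3Gli1-Luc cells with stably integrated Gli1-driven firefly luciferase, 2,000 cells/well, compounds added after 4 hr. Incubated 24 hr at 37C, 5% CO2; luminescence read after 30 min with luciferase reagent at room temperature.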

A short description of test [11]: qHTS assay to identify small molecule antagonists of the sonic hedgehog signaling (Shh) pathway (AID 1259369; calls by dose curve; also: nearly all actives have a fitted effect of over 45% in size; also: potency is read from the fitted curve at half-maximal effect). In a few lines:
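NIH/3T3-derived Gli1-Luc reporter cells plated 4 h, dosed with compound, then stimulated with conditioned medium for 24 h at 37 C. Firefly luciferase luminescence read after 30 min with detection reagent at room temperature.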

Test [12] concerns the target Estrogen receptor beta (Homo sapiens) (UniProt Q92731). Kind of test: qHTS assay to identify small molecule agonists of the estrogen receptor beta (ER-beta) signaling pathway (AID 1259377; active = well fitted activation curve with a large enough effect in the signal ratio in the repeat runs, not every such curve was filed as active; the % refers to the signal ratio). In a few lines:
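Screening used GripTite ER-beta-UAS-bla cells held in 2% charcoal-stripped FBS medium. After overnight (16 hr) compound incubation at 37C, beta-lactamase activity was detected with a FRET substrate by fluorescence.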

Test [13] in a line: qHTS assay to identify small molecule agonists of the androgen receptor (AR) signaling pathway in the presence of an antagonist - cell viability counter screen (AID 1259379). Also: nearly all actives have a fitted effect of over 25% in size. Also: potency is read from the fitted curve at half-maximal effect. In a few lines:
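MDA-kb2 cells (MMTV-luciferase, AR/GR), 3,000/well, 5 h attachment, then 3.0 µM nilutamide (final) and compounds at 15 concentrations. Viability by CellTiter-Fluor fluorescence after 16 h at 37 °C, 0% CO2, in the reporter wells.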

The target of test [14] is Androgen receptor (Homo sapiens) (UniProt P10275). Kind of test: qHTS assay to identify small molecule agonists of the androgen receptor (AR) signaling pathway in the presence of an antagonist (AID 1259381; calls by dose curve; also: nearly all actives have a fitted effect of over 15% in size). In outline: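 MDA-kb2 cells carrying MMTV-luciferase (AR/GR responsive), 3,000 cells/well, co-treated with 3.0 uM nilutamide final. Compounds at 15 concentrations, 16 hr at 37C without CO2. Luciferase luminescence read after 30 min with ONE-Glo.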

Test [15] in a line: A CellTox Green Cytotoxicity Assay to monitor cytotoxicity in HEK293 cells - 16 hour (AID 1224888). Also: nearly all actives have a fitted effect of over 35% in size. Also: potency is read from the fitted curve at half-maximal effect. In a few lines: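 HEK293 cells, 600/well, were preincubated 5 hours and then exposed to compounds at 37 C for up to 40 hours. A cell-impermeant cyanine dye staining dead-cell DNA was read by fluorescence at 0, 8, 16, 24, 32 and 40 h time points.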
The nature of test [16]: qHTS assay to identify small molecule phospholipidosis (PLD) inducers (AID 1259344; active = well fitted curve in the direction sought with a large enough effect; an effect the other way counts as inactive or inconclusive; also: potency is read from the fitted curve at half-maximal effect). In a few lines:
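Phospholipidosis is scored by imaging LipidTOX-stained pits in HepG2 cells exposed to compound for 24 h at 37 C; pit counts and integrated intensities per well and per cell serve as outputs.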

Test [17] in a line: qHTS assay to identify small molecule agonists of the sonic hedgehog signaling (Shh) pathway - cell viability counter screen (AID 1259366). Also: nearly all actives have a fitted effect of over 50% in size. Also: potency is read from the fitted curve at half-maximal effect. In outline: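 Fluorescence from CellTiter-Fluor reports live cells in this counter screen. NIH/3T3-derived Gli1-Luc reporter cells receive test compounds for 24hr at 37C; reagent goes in at 23hr.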
For test [18], the target named is Estrogen receptor beta (Homo sapiens) (UniProt Q92731). Kind of test: qHTS assay to identify small molecule antagonists of the estrogen receptor beta (ER-beta) signaling pathway (AID 1259378; active = well fitted inhibition curve with a large enough effect in the signal ratio in the repeat runs, not every such curve was filed as active; the % refers to the signal ratio; also: potency is read from the fitted curve at half-maximal effect). In a few lines:
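Antagonist mode: compounds added to beta-lactamase reporter HEK293T ER-beta-UAS cells stimulated with E2 (1nM final), 16 hr at 37C. LiveBLAzer B/G FRET substrate, 2 hours room temperature, fluorescence read-out.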

A short description of test [19]: qHTS assay to identify small molecule agonists of the estrogen receptor beta (ER-beta) signaling pathway - cell viability counter screen (AID 1259380). Also: nearly all actives have a fitted effect of over 30% in size. Also: potency is read from the fitted curve at half-maximal effect. In outline:
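ER-beta-UAS-bla HEK293T cells in medium with 2% charcoal-stripped FBS, pre-incubated 6 hr, then treated 16 hr at 37C. Cytotoxicity read in the same wells by CellTiter-Glo luminescence after 30 min at room temperature.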

Test [20] concerns the target Androgen receptor (Homo sapiens) (UniProt P10275). Kind of test: qHTS assay to identify small molecule antagonists of the androgen receptor (AR) signaling pathway using the MDA cell line in the presence of 0.5 nM R1881 (AID 1259243). Also: nearly all actives have a fitted effect of over 50% in size. In a few lines: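 MDA-kb2 cells (MMTV-luciferase, responsive to AR and GR) at 3,000/well, rested 5 h at 37C, 0% CO2, then given compounds plus 0.5 nM R1881 (final) for 16 hr. Luciferase read with ONE-Glo after 30 min at room temperature.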

Chain of Estrogen receptor (Homo sapiens) (P03372 whole entry, looked up): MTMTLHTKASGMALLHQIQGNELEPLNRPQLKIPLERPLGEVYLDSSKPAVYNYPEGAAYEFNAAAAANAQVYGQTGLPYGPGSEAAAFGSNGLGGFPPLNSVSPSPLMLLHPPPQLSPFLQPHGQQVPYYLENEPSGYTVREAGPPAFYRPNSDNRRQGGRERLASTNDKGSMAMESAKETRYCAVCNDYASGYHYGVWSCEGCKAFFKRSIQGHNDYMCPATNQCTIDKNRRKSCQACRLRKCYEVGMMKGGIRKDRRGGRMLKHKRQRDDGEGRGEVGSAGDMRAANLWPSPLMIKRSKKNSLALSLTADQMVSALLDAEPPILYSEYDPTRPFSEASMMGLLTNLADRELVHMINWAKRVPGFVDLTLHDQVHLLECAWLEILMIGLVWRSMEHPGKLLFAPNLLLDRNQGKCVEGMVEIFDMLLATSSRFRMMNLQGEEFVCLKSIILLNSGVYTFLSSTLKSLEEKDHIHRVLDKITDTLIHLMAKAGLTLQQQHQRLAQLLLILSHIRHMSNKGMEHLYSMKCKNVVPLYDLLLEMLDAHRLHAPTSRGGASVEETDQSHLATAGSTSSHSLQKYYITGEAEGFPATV
Chain of Estrogen receptor beta (Homo sapiens) (Q92731 whole entry, looked up): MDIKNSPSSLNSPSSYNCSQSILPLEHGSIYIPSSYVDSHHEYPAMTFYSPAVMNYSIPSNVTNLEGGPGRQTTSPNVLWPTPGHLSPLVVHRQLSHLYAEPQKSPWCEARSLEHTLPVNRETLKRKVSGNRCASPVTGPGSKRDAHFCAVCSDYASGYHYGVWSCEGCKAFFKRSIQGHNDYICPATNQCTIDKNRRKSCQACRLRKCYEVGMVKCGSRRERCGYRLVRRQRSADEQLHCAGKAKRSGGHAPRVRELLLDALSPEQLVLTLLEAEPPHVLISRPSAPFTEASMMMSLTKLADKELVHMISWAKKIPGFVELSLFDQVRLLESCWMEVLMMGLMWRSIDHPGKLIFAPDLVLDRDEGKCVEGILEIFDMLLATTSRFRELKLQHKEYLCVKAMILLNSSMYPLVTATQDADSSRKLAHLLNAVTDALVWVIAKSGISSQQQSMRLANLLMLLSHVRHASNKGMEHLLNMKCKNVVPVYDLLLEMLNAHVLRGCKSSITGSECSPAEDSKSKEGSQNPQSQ
Chain of Androgen receptor (Homo sapiens) (P10275 whole entry, looked up): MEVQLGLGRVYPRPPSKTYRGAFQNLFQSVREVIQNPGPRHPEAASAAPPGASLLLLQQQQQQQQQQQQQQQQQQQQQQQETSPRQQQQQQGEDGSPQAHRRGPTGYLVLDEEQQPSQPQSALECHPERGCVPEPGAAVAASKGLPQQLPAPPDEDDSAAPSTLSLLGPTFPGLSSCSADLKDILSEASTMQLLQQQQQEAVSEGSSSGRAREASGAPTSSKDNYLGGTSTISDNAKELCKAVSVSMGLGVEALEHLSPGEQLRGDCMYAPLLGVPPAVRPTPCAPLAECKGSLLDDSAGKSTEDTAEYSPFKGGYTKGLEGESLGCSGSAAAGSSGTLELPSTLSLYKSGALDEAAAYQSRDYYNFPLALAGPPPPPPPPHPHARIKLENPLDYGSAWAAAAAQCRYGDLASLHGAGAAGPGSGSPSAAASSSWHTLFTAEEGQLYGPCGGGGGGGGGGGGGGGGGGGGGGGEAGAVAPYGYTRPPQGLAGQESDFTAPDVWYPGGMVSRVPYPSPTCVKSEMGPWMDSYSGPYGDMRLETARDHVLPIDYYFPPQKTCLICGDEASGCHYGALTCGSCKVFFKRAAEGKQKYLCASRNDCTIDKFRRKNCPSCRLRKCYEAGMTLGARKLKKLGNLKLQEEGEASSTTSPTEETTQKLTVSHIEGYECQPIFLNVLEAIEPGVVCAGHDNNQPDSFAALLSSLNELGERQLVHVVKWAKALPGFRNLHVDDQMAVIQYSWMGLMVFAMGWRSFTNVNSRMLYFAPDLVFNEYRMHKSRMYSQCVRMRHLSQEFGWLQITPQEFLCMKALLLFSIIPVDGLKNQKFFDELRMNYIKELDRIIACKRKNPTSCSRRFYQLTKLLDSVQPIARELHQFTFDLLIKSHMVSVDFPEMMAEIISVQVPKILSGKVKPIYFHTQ

Regarding `O=C(Cl)c1ccc(Cl)cc1Cl`, the Potency entry in test [1], in test [2], in test [3], in [4], in [5] and in [6] was “inactive” in each case. Also, the Potency entry in [7], in test [8], in [9], in test [10], in test [11] and in test [13] was “inactive” throughout. The Potency result in [14] was “inactive”. In addition, in [12], the compound was classed as inactive.
As to `O=C(N[C@H](CO)[C@H](O)c1ccc([N+](=O)[O-])cc1)C(Cl)Cl`, the Potency result in test [15], in test [2], in test [3], in test [4], in test [5] and in test [6] was “inactive” each time. Also, the Potency result in [16], in test [7], in test [8], in test [17], in test [9] and in test [10] was “inactive” throughout. The Potency result in test [11] and in [13] was “inactive” each time.
For `NCc1cccc(C2CCN(C(=O)c3ccc(C#Cc4ccccc4F)o3)CC2)c1`, the Potency in test [1] is 43.6 µM (active); in test [15] it was 49 µM (active); in test [3] it was 49 µM (active); in test [4], 68.6 µM (active); in [6], 68.6 µM (active); in test [17] it was 30.6 µM (active). Also, the Potency is 24.3 µM (active) in test [9], 6.11 µM (active) in test [11] and 54.5 µM (active) in test [18]. Moreover, the Potency entry in test [7], in [10] and in test [14] was “inactive” each time. Moreover, the result in test [12] was inactive.
For `CCCCCCCC/C=C\CCCCCCCC(=O)N(CCO)CCO`, the Potency is 43.5 µM (active) in test [1], 30.5 µM (active) in test [6] and 15.3 µM (active) in test [11]. Further, the Potency entry in test [2], in test [3], in [4], in [5], in test [7] and in test [8] was “inactive” throughout. In addition, the Potency entry in test [17], in [9] and in test [10] was “inactive” throughout.
Consider `CN1CCN(CCCN2c3ccccc3Sc3ccc(C(F)(F)F)cc32)CC1`, for which the Potency in [1] was 23.9 µM (active); in test [15], 23.9 µM (active); in test [17] it was 26.6 µM (active); in [11] it was 10.6 µM (active); in [19] it was 15 µM (active). For the same compound, the Potency result in [4], in test [7], in test [9] and in test [10] was “inactive” throughout.
As to `C/C(=C\c1ccc(C(=O)O)cc1)c1ccc2c(c1)C(C)(C)CCC2(C)C`, the Potency entry in test [1], in test [15], in [3], in test [4], in [5] and in test [7] was “inactive” throughout. The Potency entry in [17], in [9], in test [10] and in [11] was “inactive” throughout. Moreover, the call in test [12] was inactive.
Turning to `CCCCCCCCCCCCOS(=O)(=O)O`, in test [16], the Potency result was “inactive”.
`CNCCC=C1c2ccccc2CCc2ccccc21`: the Potency in test [16] is 10 µM (active).
Take `O=S(=O)(c1ccc(OCc2ccccc2)cc1)c1ccccc1O`: the Potency entry in test [15], in test [2], in test [3], in [4], in [5] and in [7] was “inactive” each time. Besides, the Potency result in test [8], in test [17], in [10] and in test [14] was “inactive” each time.
In the case of `Cc1c(O)c(=O)ccn1C`, the Potency entry in test [16] is “inactive”.
Take `O=C1OC2(c3ccccc31)c1ccc(O)c(Br)c1Oc1c2ccc(O)c1Br`: the Potency in [15] was 21.9 µM (active); in test [3], 12.3 µM (active); in test [13] it was 61.1 µM (active). Moreover, the Potency result in test [4], in [20], in [7], in test [8], in [10] and in test [11] was “inactive” each time. The Potency result in [19] and in test [14] was “inactive” throughout.
